Test results: PubChem BioAssay
Several values for one entry are separate records, joined by “and”; a condition that tells them apart may be missing. Equal entries are not always repeated. Activity calls are given as the source filed them. Unless noted, how the calls were made is not given here.

Tests used:
[1] = test system: Wnt5a (protein binding on small-molecule microarray); experiment: small molecules binding Wnt5a protein – biophysical, small-molecule microarray, 635/667 nm fluorescence, primary screen (AID 1142); conditions: 635 nm fluorescence, higher = more signal;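 further: fluorescence read at 667 nm with signal to noise per printed feature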
[2] = ATP-based viability of Huh7 replicon cells – cell-based, CellTiter-Glo luminescence, basal, 48 h, cytotoxicity control for HCV replication inhibitor project, primary screen (AID 1143); conditions: higher = more signal, called active from +8 up or from −8 down;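 further: Huh7 hepatoma cells carrying a hepatitis C replication reporter with no stimulus; test concentration not given here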
[3] = Pseudomonas biofilm growth suppression – PAO1 strain, BacTiter-Glo luminescence, LB-PBS, primary screen (AID 1144); conditions: P. aeruginosa PAO1 biofilm, 12 h, higher = more signal
[4] = basal CRE-LacZ reporter activity in PC12 – cell-based, unstimulated, primary screen (AID 1145); conditions: no forskolin, luminescence, 4.5 h, higher = more signal, called active from +8 up or from −8 down
[5] = forskolin-driven CRE-LacZ activity in PC12 – cell-based, CRE-LacZ reporter, forskolin-stimulated, primary screen (AID 1146); conditions: luminescence, 4.5 h, higher = more signal, called active from +8 up or from −8 down;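 further: PC12 cells with 6xCRE LacZ reporter stimulated by forskolin 10 µM; beta-galactosidase reporter signal reflecting CREB driven transcription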
[6] = target: Streptavidin (Streptomyces avidinii) (UniProt P22629); experiment: compounds binding control protein streptavidin – biophysical, small-molecule microarray, 635/667 nm fluorescence, artefact control for SMM compound annotation, primary screen (AID 1147); conditions: higher = more signal;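 further: signal reflects streptavidin binding to arrayed compounds as a control protein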
[7] = probe aInhba binding on compound microarray – biochemical, small-molecule microarray, 635/667 nm fluorescence, primary screen (AID 1148); conditions: higher = more signal;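 further: score merges 667nm spot fluorescence with signal-to-noise for antibody binding to printed compounds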
[8] = target: Torsin-1A (Homo sapiens) (UniProt O14656); experiment: TOR1A wild-type binding on microarray – cell lysate, small-molecule microarray, lysate, 635/667 nm, primary screen (AID 1149); conditions: COS7 hTOR1A-WT lysate, 635 nm fluorescence, higher = more signal
[9] = target: Torsin-1A (Homo sapiens) (UniProt O14656); experiment: torsin A mutant lysate binding on microarrays – cell lysate, small-molecule microarray, COS7 lysate, 635/667 nm fluorescence, primary screen (AID 1150); conditions: COS7 hTOR1A mutant lysate, 635 nm fluorescence, higher = more signal;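 further: score pools 667 nm emission and signal to noise measuring lysate protein binding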
[10] = test system: Sonic hedgehog protein (Shh); experiment: Sonic hedgehog microarray binding compounds – biochemical, small-molecule microarray, 635/667 nm fluorescence, primary screen (AID 1151); conditions: 635 nm fluorescence, higher = more signal;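 further: Shh protein binding to compounds spotted on small-molecule microarray slides; score combines spot fluorescence intensity with signal-to-noise across triplicate slides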
[11] = optical density shifts of acrAB sulA E. coli – strain DRC41, OD650, 48 h, E. coli filamentation inducer project, primary screen (AID 1152); conditions: higher = more signal, called active from +8 up or from −8 down;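 further: E. coli MC1000 strain DRC41 lacking acrAB efflux pump and sulA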
[12] = probe aLefty1 binding on compound microarray – biochemical, small-molecule microarray, 635/667 nm fluorescence, primary screen (AID 1153); conditions: higher = more signal;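 further: score merges spot fluorescence with signal-to-noise ratio from the scanned slide images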
[13] = plasmodial surface anion channel blockers, osmotic lysis – cell-based, P. falciparum Indochina, OD700, 1 h, primary screen (AID 1154); conditions: P. falciparum Indochina infected RBC osmotic lysis, higher = more signal, called active from +8 up or from −8 down
[14] = plasmodial surface anion channel blockers, osmotic lysis – cell-based, P. falciparum Indochina, OD700, 2 h, primary screen (AID 1155);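 further: lysis reports solute entry through the parasite surface anion channel PSAC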; conditions: P. falciparum Indochina infected erythrocytes, higher = more signal, called active from +8 up or from −8 down
[15] = changes in parasitized red cell lysis, either direction – P. falciparum Indochina, OD700, 3 h, PSAC antagonist project, primary screen (AID 1156); conditions: P. falciparum-infected erythrocytes, osmotic lysis, higher = more signal, called active from +8 up or from −8 down
[16] = plasmodial surface anion channel blockers, osmotic lysis – cell-based, P. falciparum Indochina, OD700, 18 h, primary screen (AID 1157); conditions: P. falciparum Indochina infected erythrocytes, osmotic lysis OD700, 18 h; higher = more signal, called active from +8 up or from −8 down
[17] = S6 kinase pathway phospho-S6 level changes – cell-based, A549, cytoblot, luminescence, serum-stimulated, primary screen (AID 1158); conditions: 5 h, higher = more signal;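 further: serum-stimulated A549 lung adenocarcinoma cells; signal is phosphorylated S6 detected by cytoblot immunostaining with HRP secondary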
[18] = target: NADPH oxidase 2 (Homo sapiens) (UniProt P04839); experiment: compounds shifting NOX2 Amplex Red fluorescence – cell-based, HEK293-NOX2, PMA-stimulated, NOX inhibitor project, primary screen (AID 1159); conditions: 45 min, higher = more signal, called active from +8 up or from −8 down; further: test concentration not given here
[19] = target: NADPH oxidase 4 (Homo sapiens) (UniProt Q9NPH5); experiment: compounds shifting NOX4 Amplex Red fluorescence – cell-based, HEK293-NOX4, tetracycline-induced, NOX inhibitor project, primary screen (AID 1160); conditions: HEK293-NOX4, Amplex Red H2O2 fluorescence, 45 min; higher = more signal, called active from +8 up or from −8 down
[20] = target: NADPH oxidase 5 (Homo sapiens) (UniProt Q96PH1); experiment: compounds shifting NOX5 Amplex Red fluorescence – cell-based, HEK293-NOX5, NOX inhibitor project, primary screen (AID 1161); conditions: HEK293-NOX5, ionomycin, 45 min, higher = more signal
NADPH oxidase 5 (Homo sapiens), sequence (Q96PH1 whole entry, looked up): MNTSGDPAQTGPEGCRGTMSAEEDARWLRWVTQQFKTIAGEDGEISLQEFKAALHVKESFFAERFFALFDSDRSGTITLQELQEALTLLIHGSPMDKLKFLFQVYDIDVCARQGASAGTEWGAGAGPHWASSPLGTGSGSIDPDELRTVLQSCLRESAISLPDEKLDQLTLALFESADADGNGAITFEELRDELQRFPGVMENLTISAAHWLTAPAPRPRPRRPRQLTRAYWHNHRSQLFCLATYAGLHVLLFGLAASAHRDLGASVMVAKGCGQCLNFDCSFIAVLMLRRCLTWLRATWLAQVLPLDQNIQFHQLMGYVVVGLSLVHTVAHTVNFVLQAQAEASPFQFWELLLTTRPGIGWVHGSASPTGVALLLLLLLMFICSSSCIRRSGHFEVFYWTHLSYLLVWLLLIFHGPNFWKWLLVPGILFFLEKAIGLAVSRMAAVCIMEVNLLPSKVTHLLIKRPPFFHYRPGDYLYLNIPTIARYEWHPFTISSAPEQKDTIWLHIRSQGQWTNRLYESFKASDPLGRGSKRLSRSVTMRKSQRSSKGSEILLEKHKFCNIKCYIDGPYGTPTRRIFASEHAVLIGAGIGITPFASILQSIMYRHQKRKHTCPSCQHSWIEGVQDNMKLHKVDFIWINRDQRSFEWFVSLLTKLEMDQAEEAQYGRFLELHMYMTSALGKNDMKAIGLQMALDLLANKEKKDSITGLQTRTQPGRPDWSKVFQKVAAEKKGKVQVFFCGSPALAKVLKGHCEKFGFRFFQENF

NADPH oxidase 2 (Homo sapiens), sequence (P04839 whole entry, looked up): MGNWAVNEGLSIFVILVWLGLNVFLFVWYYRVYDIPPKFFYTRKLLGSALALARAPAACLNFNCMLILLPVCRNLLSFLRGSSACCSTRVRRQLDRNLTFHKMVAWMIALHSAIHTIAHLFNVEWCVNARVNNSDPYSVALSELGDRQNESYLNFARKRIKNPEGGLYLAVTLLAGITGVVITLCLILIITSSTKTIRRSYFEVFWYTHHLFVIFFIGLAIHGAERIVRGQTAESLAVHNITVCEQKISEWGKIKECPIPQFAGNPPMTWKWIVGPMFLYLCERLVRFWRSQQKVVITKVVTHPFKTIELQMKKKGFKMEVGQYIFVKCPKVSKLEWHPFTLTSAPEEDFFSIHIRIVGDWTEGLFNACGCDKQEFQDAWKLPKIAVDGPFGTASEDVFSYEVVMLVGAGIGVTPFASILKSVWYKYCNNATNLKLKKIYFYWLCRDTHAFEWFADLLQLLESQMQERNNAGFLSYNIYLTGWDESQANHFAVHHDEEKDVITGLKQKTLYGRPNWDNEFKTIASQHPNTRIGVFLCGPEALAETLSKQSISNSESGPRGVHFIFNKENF
Torsin-1A (Homo sapiens), sequence (O14656 whole entry, looked up): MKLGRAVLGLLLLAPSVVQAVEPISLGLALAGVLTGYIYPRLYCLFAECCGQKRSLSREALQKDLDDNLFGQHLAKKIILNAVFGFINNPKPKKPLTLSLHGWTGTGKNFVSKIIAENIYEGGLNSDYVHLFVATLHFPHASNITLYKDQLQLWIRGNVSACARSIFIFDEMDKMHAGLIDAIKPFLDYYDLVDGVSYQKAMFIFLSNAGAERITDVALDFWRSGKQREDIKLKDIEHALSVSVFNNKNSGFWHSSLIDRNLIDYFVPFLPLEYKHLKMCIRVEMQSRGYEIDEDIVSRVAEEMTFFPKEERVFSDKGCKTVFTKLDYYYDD
Streptavidin (Streptomyces avidinii), sequence (P22629 whole entry, looked up): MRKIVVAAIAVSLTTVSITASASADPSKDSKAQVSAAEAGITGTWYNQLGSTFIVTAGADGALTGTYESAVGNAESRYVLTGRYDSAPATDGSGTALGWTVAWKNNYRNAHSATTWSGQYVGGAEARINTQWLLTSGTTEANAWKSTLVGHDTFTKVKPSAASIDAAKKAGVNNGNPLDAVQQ
NADPH oxidase 4 (Homo sapiens), sequence (Q9NPH5 whole entry, looked up): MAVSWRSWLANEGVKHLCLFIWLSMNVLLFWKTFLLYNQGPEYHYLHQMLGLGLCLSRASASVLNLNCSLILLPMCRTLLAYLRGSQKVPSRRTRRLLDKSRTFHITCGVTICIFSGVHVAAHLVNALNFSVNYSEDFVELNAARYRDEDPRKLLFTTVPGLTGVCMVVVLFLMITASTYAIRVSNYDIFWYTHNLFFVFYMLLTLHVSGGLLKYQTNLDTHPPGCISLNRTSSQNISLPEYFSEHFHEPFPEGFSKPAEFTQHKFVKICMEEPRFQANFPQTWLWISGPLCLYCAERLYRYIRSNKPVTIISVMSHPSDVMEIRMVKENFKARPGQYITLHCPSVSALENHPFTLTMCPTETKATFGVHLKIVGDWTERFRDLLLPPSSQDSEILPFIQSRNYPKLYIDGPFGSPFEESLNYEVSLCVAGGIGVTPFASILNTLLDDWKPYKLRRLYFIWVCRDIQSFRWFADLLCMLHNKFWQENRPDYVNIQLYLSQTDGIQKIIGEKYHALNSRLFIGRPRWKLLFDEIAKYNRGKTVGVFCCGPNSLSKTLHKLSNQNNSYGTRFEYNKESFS

SMILES | composite z-score [1] | z-score [2] | z-score [3] | z-score [4] | z-score [5] | composite z-score [6] | composite z-score [7] | composite z-score [8] | composite z-score [9] | composite z-score [10] | z-score [11] | composite z-score [12] | z-score [13] | z-score [14] | z-score [15] | z-score [16] | z-score [17] | z-score [18] | z-score [19] | z-score [20]
CCCCN1CC=CC23O[C@@H]4C=CCCOC(=O)C4[C@H]2C(=O)N(C(C)CO)[C@@H]3C1=O (stereo not given in full) | -0.296 and 0.339 | 0.161 (inactive) and -0.214 (inactive) | 0.781 (inactive) and 1.82 (inactive) | -0.216 (inactive) and -0.204 (inactive) | 0.405 (inactive) and -0.764 (inactive) | -1.23 and -0.178 | -0.143 and 0.201 | 0.234 and -0.131 | 0.234 and 0.148 | 0.173 and 0.798 | -0.462 (inactive) and -0.0672 (inactive) | -0.007 and 0.0181 | 1.77 (inactive) and 0.636 (inactive) | 0.446 (inactive) and 1.06 (inactive) | 0.874 (inactive) and 1.09 (inactive) | 0.234 (inactive) and 0.601 (inactive) | 1.48 and 1.2 | 1.49 (inactive) and 1.3 (inactive) | 0.784 (inactive) and 0.359 (inactive) | 2.31 and 2
CCOC(=O)[C@@H]1CC=C2CC1C(=O)N1CCC[C@@H]1[C@H]2O[Si](C)(C)C(C)(C)C (stereo not given in full) | -0.12 and -0.752 | 0.856 (inactive) and -3.46 (inactive) | 0.318 (inactive) and 0.0257 (inactive) | -0.692 (inactive) and -1.5 (inactive) | 1.25 (inactive) and -1.04 (inactive) | -0.759 and -2.05 | 0.027 and -0.319 | -0.408 and -2.35 | -0.0943 and -2.33 | -0.085 and -0.0655 | -1.02 (inactive) and -0.796 (inactive) | -0.199 and -0.417 | -0.0845 (inactive) and 0.699 (inactive) | -0.474 (inactive) and 0.0056 (inactive) | -0.495 (inactive) and 0.882 (inactive) | -0.0374 (inactive) and 0.133 (inactive) | 0.308 and -0.0299 | -0.0861 (inactive) and -0.161 (inactive) | 1.2 (inactive) and -0.116 (inactive) | -1.02 and -2.48
COC(=O)[C@@]1(Cc2ccc(F)cc2)[C@H]2c3cc(C(=O)N4CCCC4)n(Cc4c(CO)[nH]cc(C)c4=O)c3C[C@H]2CN1C(=O)c1ccccc1 | 2.18 and 0.117 | -1.28 (inactive) and -0.88 (inactive) | -0.0556 (inactive) and 0.0252 (inactive) | 0.762 (inactive) and 0.962 (inactive) | 3.71 (inactive) and 3.05 (inactive) | 0.418 and -0.248 | 1.24 and 0.131 | 0.113 and -0.501 | 0.797 and 0.232 | -0.552 and -0.661 | -1.7 (inactive) and -1.76 (inactive) | 1.63 and 0.0811 | 1.02 (inactive) and 1.15 (inactive) | 0.148 (inactive) and 0.543 (inactive) | 0.63 (inactive) and 0.306 (inactive) | 0.398 (inactive) and 0.57 (inactive) | -0.52 and -0.213 | 0.636 (inactive) and 0.617 (inactive) | -1.58 (inactive) and -0.346 (inactive) | -2.05 and -0.222
COCn1c2ccccc2c2nnc(C(C)=O)nc21 | -0.122 and 0.0561 | -2.71 (inactive) and -2.58 (inactive) | -0.843 (inactive) and -0.869 (inactive) | 0.11 (inactive) and -0.0732 (inactive) | 0.353 (inactive) and 0.754 (inactive) | -0.121 and -0.232 | -0.274 and 0.0111 | 0.331 and 0.417 | -0.302 and 0.13 | 0.479 and 0.343 | -1.46 (inactive) and -0.426 (inactive) | -0.103 and -0.0111 | 1.91 (inactive) and 0.558 (inactive) | -0.781 (inactive) and -1.09 (inactive) | 0.68 (inactive) and 1.07 (inactive) | -1.28 (inactive) and -1.44 (inactive) | 2.52 and 1.53 | -0.424 (inactive) and -0.738 (inactive) | -0.773 (inactive) and -0.0619 (inactive) | -2.97 and -3.35
C=CCN(C(=O)C(c1cccs1)N(C(=O)/C=C\C(=O)O)C(C)(C)CO)c1ccc(OC)cc1 (stereo not given) | -0.0325 and -0.446 | -1.8 (inactive) and -0.679 (inactive) | -1.09 (inactive) | -0.488 (inactive) and -0.619 (inactive) | -1.07 (inactive) and 0.149 (inactive) | -1.19 and -0.56 | -0.061 and -0.0371 | -1.58 and -0.301 | -0.269 and 1.24 | -0.763 and -0.121 | 3.97 (inactive) and 3.23 (inactive) | -0.0722 and 0.121 | 0.292 (inactive) and 3.92 (inactive) | -0.775 (inactive) and -0.466 (inactive) | 0.029 (inactive) and -0.675 (inactive) | -1.05 (inactive) and -1.12 (inactive) | 1.97 and 1.04 | 0.0253 (inactive) and -0.0835 (inactive) | -0.464 (inactive) and -0.814 (inactive) | -0.126 and 0.853
CO[C@H]1COC(=O)CC=C[C@H](C)[C@H](OC)COC(=O)[C@@H](C)COC(=O)CC=C[C@@H]1C | -0.051 and -0.105 | 1.08 (inactive) and -0.441 (inactive) | -0.186 (inactive) and 0.0947 (inactive) | -0.116 (inactive) and -1.19 (inactive) | -0.689 (inactive) and -0.777 (inactive) | -0.313 and 0.0956 | -0.195 and -0.224 | 0.636 and 0.802 | 0.269 and 1.17 | 1.08 and 1.09 | 0.462 (inactive) and 0.63 (inactive) | -0.294 and -0.193 | -0.267 (inactive) and 0.565 (inactive) | -0.162 (inactive) and -0.455 (inactive) | -0.146 (inactive) and 0.4 (inactive) | -0.0153 (inactive) and 0.179 (inactive) | -0.0498 and 0.833 | 0.282 (inactive) and 1.16 (inactive) | 0.201 (inactive) and 0.589 (inactive) | -0.26 and 0.25
